Source: PubChem BioAssay (Tox21)
Results filed as inconclusive are left out. A call without a number means that no potency is given here. Calls of active or inactive are those of the source. Unless noted, the call rests on the fitted dose curve. Bridge positions count the residues as written; N and C are the ends. Square brackets hold non-standard residues; d marks the D form. Peptide text beside a SMILES is read from it. hArg = N=C(N)NCCCC[C@H](N)C(=O)O; Mpa = O=C(O)CCS

What was measured:
[1] = G protein-coupled receptor (GPCR) small molecule agonists, calcium flux assay: HEK293 wild type cell line counter screen (AID 1920065)
Outline: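 Kinetic fluorescence at Ex/Em 480/540, recorded every second over 3 min, served as the read-out after compound addition. Each compound was tested at 15 concentrations in triplicate on cells pre-loaded with calcium dye for 1 h.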

[2] = p53 small molecule agonists, cell-based qHTS assay with rat liver microsomes: qHTS cell viability counter screen (AID 1963580); further: nearly all actives have a fitted effect of over 45% in size
Outline: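 In HCT-116 cells carrying a p53 response element-bla reporter, compounds were metabolically activated in situ by rat liver microsomes with NADPH over 16 h. Cell ATP content then served as the cytotoxicity measure.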

[3] = p53 small molecule agonists, cell-based qHTS assay: qHTS cell viability counter screen (AID 1963581); further: nearly all actives have a fitted effect of over 45% in size; further: potency means the concentration at half of the fitted maximal effect
Outline: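 HCT-116 p53RE-bla cells, 4,000/well, plated 5 h before compound pin transfer; 16 h at 37 C; bla substrate 2 h RT; then CellTiter-Glo, 30 min RT, luminescence.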

[4] = target: 5-hydroxytryptamine receptor 2A (Homo sapiens) (UniProt P28223); assay: 5-hydroxytryptamine receptor 2A (HTR2A) small molecule antagonists, cell-based qHTS assay (AID 1963586); further: nearly all actives have a fitted effect of over 45% in size; further: potency means the concentration at half of the fitted maximal effect
Sequence of 5-hydroxytryptamine receptor 2A (Homo sapiens) (P28223 whole entry, looked up): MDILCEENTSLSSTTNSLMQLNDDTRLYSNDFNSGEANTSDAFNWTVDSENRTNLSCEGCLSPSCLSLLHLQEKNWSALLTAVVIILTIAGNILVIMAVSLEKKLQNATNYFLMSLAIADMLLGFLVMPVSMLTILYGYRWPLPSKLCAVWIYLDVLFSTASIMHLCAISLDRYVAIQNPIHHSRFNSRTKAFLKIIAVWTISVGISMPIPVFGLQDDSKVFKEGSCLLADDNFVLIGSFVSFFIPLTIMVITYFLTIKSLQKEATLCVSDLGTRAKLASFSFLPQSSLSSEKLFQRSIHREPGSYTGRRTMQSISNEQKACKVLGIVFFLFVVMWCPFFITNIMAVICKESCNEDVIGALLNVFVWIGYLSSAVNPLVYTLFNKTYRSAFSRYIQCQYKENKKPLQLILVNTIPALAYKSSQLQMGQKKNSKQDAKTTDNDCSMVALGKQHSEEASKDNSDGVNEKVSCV
Outline: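 Antagonist-mode intracellular calcium assay: DOI (4 nM) added after 5 min compound pre-incubation at room temperature to dye-loaded HTR2A-CHO cells. Fluorescence followed for 3 min, sampled every second.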

[5] = target: D(2) dopamine receptor (Homo sapiens) (UniProt P14416); assay: Dopamine D2 receptor (DRD2) small molecule agonists, cell-based qHTS assay (AID 1963594); further: nearly all actives have a fitted effect of over 35% in size
Sequence of D(2) dopamine receptor (Homo sapiens) (P14416 whole entry, looked up): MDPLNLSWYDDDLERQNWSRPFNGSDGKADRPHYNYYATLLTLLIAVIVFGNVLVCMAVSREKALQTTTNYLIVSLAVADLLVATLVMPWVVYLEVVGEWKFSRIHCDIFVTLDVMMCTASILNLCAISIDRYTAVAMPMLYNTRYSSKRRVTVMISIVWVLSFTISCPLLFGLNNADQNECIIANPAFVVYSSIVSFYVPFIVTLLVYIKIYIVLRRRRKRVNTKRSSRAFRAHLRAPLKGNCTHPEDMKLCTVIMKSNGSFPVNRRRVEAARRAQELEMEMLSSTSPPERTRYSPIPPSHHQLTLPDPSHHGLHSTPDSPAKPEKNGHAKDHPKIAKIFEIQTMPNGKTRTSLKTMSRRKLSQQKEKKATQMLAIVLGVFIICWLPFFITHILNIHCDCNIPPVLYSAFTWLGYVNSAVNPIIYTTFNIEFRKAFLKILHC
Outline: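 HEK293 cells stably expressing DRD2 were cultured 24 h at 37 C, then given Ro20-1724 (0.1 mM final) and compounds for 10 min at room temperature. NKH477 (200nM) was then added for 30 min. cAMP was read by HTRF.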

[6] = target: D(2) dopamine receptor (Homo sapiens) (UniProt P14416); assay: Dopamine D2 receptor (DRD2) small molecule antagonists, cell-based qHTS assay (AID 1963595; active means well fitted inhibition curve with a large enough effect in the signal ratio in the repeat runs, with a control signal flat; the % refers to the signal ratio)
Outline: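 DRD2-HEK293; 0.1 mM Ro20-1724; cpd 10 min RT; NKH477 200 nM + quinpirole 12 nM, 30 min RT; HTRF cAMP (cAMP-d2/anti-cAMP cryptate), 665/620 nm ratio after 1 h.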

[7] = p53 small molecule agonists, cell-based qHTS assay with rat liver microsomes (AID 1963578)
Outline: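 p53RE-bla cells were exposed to compounds together with rat liver microsomes (0.5 mg/mL final) and NADPH (0.5 mg/mL final) for 16 h at 37 C, then read by LiveBLAzer beta-lactamase fluorescence after 2 h at room temperature.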

[8] = p53 small molecule agonists, cell-based qHTS assay (AID 1963582; active means well fitted activation curve with a large enough effect in the signal ratio in the repeat runs, not every such curve was filed as active; the % refers to the signal ratio)
Outline: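 Reporter line: p53RE-bla. Pre-incubation 5 h, 37 C, 5% CO2; compound (DMSO, pin tool) 16 h, 37 C; B/G FRET substrate 2 h RT; fluorescence intensity read.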

[9] = target: 5-hydroxytryptamine receptor 2A (Homo sapiens) (UniProt P28223); assay: 5-hydroxytryptamine receptor 2A (HTR2A) small molecule agonists, cell-based qHTS assay (AID 1963587); further: nearly all actives have a fitted effect of over 30% in size; further: potency means the concentration at half of the fitted maximal effect
Outline: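 HTR2A-CHO cells, plated 18 h at 37 C/5% CO2, dye-loaded 1 h at 37 C; compounds in DMSO added by pin tool (agonist mode). Intracellular calcium flux read as kinetic fluorescence on FDSS over 2 min at 1 s intervals.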

[10] = target: Muscarinic acetylcholine receptor M1 (Homo sapiens) (UniProt P11229); assay: Cholinergic receptor muscarinic 1 (CHRM1) small molecule antagonists, cell-based qHTS assay (AID 1963588); further: nearly all actives have a fitted effect of over 40% in size
Sequence of Muscarinic acetylcholine receptor M1 (Homo sapiens) (P11229 whole entry, looked up): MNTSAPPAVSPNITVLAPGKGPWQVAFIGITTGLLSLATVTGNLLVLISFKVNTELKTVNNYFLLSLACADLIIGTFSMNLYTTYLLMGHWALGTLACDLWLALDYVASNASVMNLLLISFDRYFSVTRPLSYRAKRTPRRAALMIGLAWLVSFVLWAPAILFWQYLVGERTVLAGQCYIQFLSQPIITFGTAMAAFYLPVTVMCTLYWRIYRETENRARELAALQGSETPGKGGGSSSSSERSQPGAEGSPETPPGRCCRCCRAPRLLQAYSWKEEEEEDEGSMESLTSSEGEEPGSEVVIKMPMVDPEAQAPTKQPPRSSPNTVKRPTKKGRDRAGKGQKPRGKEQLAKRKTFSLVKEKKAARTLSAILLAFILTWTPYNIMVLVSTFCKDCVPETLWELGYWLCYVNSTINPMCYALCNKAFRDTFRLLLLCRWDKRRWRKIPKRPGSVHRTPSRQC
Outline: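 CHRM1-CHO calcium-flux assay, antagonist mode. Cells were seeded 18 h, dye-loaded 1 h at 37 C and given compound for 5 min at RT, then acetylcholine was added at 50nM. FDSS fluorescence was read 3 min; 15 concentrations, three runs.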

[11] = target: Muscarinic acetylcholine receptor M1 (Homo sapiens) (UniProt P11229); assay: Cholinergic receptor muscarinic 1 (CHRM1) small molecule agonists, cell-based qHTS assay (AID 1963589); further: nearly all actives have a fitted effect of over 35% in size
Outline: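 Human M1 in stable CHO line; 18 h plating, 1 h dye load 37 C; cpd added (agonist mode); Ca2+ fluorescence kinetic read, 1 s intervals; 15 conc, 3 runs.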

[12] = target: Gonadotropin-releasing hormone receptor (Homo sapiens) (UniProt P30968); assay: Human gonadotropin-releasing hormone receptor (GnRHR) small molecule agonists, calcium flux assay in GnRHR-HEK293 cells (AID 1920063); further: nearly all actives have a fitted effect of over 35% in size
Sequence of Gonadotropin-releasing hormone receptor (Homo sapiens) (P30968 whole entry, looked up): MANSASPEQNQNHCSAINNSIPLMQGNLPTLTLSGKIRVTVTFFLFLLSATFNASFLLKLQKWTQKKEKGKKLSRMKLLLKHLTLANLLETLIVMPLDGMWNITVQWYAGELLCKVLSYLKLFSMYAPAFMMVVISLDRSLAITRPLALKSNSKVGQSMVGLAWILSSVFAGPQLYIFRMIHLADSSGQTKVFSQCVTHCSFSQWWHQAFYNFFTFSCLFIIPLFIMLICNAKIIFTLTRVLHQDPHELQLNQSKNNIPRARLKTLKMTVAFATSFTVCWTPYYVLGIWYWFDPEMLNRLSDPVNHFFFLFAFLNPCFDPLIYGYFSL
Outline: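 GnRHR-HEK293, 1500 cells/well, 18 h 37 C/5% CO2; Ca dye 1 h 37 C; cpd pinned (DMSO), agonist mode; kinetic FL 480/540, 3 min, 1 s reads; 15 conc, n=3.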

[13] = target: KiSS-1 receptor (Homo sapiens) (UniProt Q969F8); assay: Human kisspeptin (KISS1R) small molecule agonists, calcium flux assay in KISS1R-HEK293 cells (AID 1920064; active means well fitted activation curve with a large enough effect in the repeat runs)
Sequence of KiSS-1 receptor (Homo sapiens) (Q969F8 whole entry, looked up): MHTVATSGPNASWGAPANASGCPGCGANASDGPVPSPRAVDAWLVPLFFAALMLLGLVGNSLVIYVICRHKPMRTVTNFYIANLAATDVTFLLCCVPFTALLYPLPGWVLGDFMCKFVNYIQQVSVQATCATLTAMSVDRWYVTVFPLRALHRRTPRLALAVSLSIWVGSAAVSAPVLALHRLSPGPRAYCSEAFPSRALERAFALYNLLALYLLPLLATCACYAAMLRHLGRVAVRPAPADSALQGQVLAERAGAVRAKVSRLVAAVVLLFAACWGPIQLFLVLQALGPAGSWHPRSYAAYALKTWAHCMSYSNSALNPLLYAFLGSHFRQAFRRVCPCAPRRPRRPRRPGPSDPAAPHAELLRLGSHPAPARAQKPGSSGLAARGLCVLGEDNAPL
Outline: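 Stable human KISS1R HEK293 line; 18 h plating, 37 C/5% CO2; calcium dye 1 h 37 C; compound pin transfer; kinetic fluorescence Ex/Em 480/540, 3 min.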

[14] = p53 small molecule agonists, cell-based qHTS assay with human liver microsomes (AID 1963577)
Outline: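 p53RE-bla reporter cells were pre-incubated 5 h at 37 C, then treated with compounds plus human liver microsomes (0.5 mg/mL final) and NADPH (0.5 mg/mL final) for 16 h at 37 C. Beta-lactamase activity was read by LiveBLAzer fluorescence after 2 h at room temperature.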

[15] = p53 small molecule agonists, cell-based qHTS assay with human liver microsomes: qHTS cell viability counter screen (AID 1963579); further: nearly all actives have a fitted effect of over 45% in size
Outline: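 p53RE-bla cells (4,000/well) were pre-incubated 5 h at 37 C, then given compounds in DMSO plus human liver microsomes (0.5 mg/mL final) and NADPH (0.5 mg/mL final) for 16 h at 37 C. Viability was read by CellTiter-Glo luminescence.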

[16] = target: Beta-2 adrenergic receptor (Homo sapiens) (UniProt P07550); assay: Adrenergic beta2 receptor (ADRB2) small molecule antagonists, cell-based qHTS assay (AID 1963592); further: series mostly up to about 92 µM; nearly all actives have a fitted effect of over 50% in size
Sequence of Beta-2 adrenergic receptor (Homo sapiens) (P07550 whole entry, looked up): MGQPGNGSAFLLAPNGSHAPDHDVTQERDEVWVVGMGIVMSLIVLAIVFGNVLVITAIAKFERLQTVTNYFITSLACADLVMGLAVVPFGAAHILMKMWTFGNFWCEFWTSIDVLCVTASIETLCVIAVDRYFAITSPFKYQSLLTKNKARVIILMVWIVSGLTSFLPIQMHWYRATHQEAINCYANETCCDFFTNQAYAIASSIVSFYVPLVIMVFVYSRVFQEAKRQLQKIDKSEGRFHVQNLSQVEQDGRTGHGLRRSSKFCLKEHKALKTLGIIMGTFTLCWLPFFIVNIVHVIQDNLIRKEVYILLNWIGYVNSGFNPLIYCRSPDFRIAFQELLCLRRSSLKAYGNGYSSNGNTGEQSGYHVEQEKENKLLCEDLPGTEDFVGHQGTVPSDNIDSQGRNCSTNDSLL
Outline: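 Cells (CHO, stable ADRB2 overexpression) incubated 18-20hr at 37C; compounds added from DMSO; agonist mix (1nM isoproterenol, 100uM IBMX, 25uM Ro-20-1724) added; 0.5hr RT; d2-cAMP and anti-cAMP-cryptate added; 1hr RT; 665/615 nm read.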

[17] = target: Beta-2 adrenergic receptor (Homo sapiens) (UniProt P07550); assay: Adrenergic beta2 receptor (ADRB2) small molecule agonists, cell-based qHTS assay (AID 1963593);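 further: CHO cells stably overexpressing human ADRB2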
Outline: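 CHO cells stably over-expressing ADRB2 were plated overnight at 37C, then dosed with compounds plus a stimulation mix containing 100uM IBMX and 25uM Ro-20-1724 for 0.5hr at room temperature. cAMP was measured by HTRF competition, 1hr.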

[18] = cAMP Responsive Elements (CRE) small molecule agonists, cell-based qHTS assay (AID 1963590)
Outline: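 HEK 293T CRE-bla, 2,000 cells/well, 18 h preincubation 37 C/5% CO2; cpds (DMSO) pinned, 3 h; LiveBLAzer B/G FRET substrate, 2 h RT.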

[19] = cAMP Responsive Elements (CRE) small molecule antagonists, cell-based qHTS assay (AID 1963591; active means well fitted inhibition curve with a large enough effect in the signal ratio in the repeat runs, not every such curve was filed as active; the % refers to the signal ratio; further: potency means the concentration at half of the fitted maximal effect)
Outline: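 Beta-lactamase reporter read by FRET substrate (LiveBLAzer B/G) after 2 h at room temperature. CRE-bla HEK293T cells had received compound plus 0.25 uM (final) NKH477 for 3 h at 37 °C.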

For O=C(O)C1(c2ccc3c(c2)OC[C@H](Cc2ccc(-c4ccccc4)cc2)[C@H]3O)CCCC1, the Potency [1] was “inactive”, the Potency [2] was “inactive” and the Potency [3] was 32.4 µM (active). For the same molecule, the Potency [4] was 5.3 µM (active), the Potency [5] was “inactive” and the Potency [6] was “inactive”.
In the case of O=C(O)/C=C\C(=O)O, the Potency [7] is reported as “inactive”, the Potency [3] is reported as “inactive” and the Potency [8] is reported as “inactive”.
In the case of CC(=O)N[C@@H](CO)C(=O)N[C@@H](CC(=O)O)C(=O)N[C@@H](CCCCN)C(=O)N1CCC[C@H]1C(=O)O (Ac-SDKP-OH), the Potency [4] is reported as “inactive”, the Potency [9] is reported as “inactive” and the Potency [10] is reported as “inactive”. For the same molecule, the Potency [11] was “inactive”.
For Nc1ccccc1C(=O)Oc1ccc2ccccc2c1, the Potency [12] was “inactive”, the Potency [13] was “inactive” and the Potency [14] was “inactive”. For the same molecule, the Potency [7] was “inactive”, the Potency [15] was “inactive” and the Potency [2] was “inactive”. For the same molecule, the Potency [8] was “inactive”, the Potency [4] was “inactive” and the Potency [9] was “inactive”. For the same molecule, the Potency [10] was “inactive”, the Potency [11] was “inactive” and the Potency [16] was “inactive”. The Potency [5] was “inactive” and the Potency [6] was “inactive”.
With NC(=O)[C@@H]1CSSCCC(=O)N[C@@H](CCCCN=C(N)N)C(=O)NCC(=O)N[C@@H](CC(=O)O)C(=O)N[C@@H](Cc2c[nH]c3ccccc23)C(=O)N2CCC[C@H]2C(=O)N1 ([Mpa][hArg]GDWPC-NH2; disulfide 1-7) the Potency [4] was “inactive”, the Potency [9] was “inactive” and the Potency [10] was “inactive”. For the same molecule, the Potency [11] was “inactive”.
In the case of CC(C)(C)c1ccc(O)cc1, the Potency [4] is reported as “inactive”, the Potency [9] is reported as “inactive” and the Potency [10] is reported as “inactive”. The Potency [11] was “inactive”, the Potency [16] was “inactive” and the Potency [17] was “inactive”. For the same molecule, the Potency [5] was “inactive” and the Potency [6] was “inactive”.
In the case of O=S(=O)(O)c1cc(O)ccc1O, the Potency [15] is reported as “inactive”, the Potency [2] is reported as “inactive” and the Potency [3] is reported as “inactive”.
In the case of O=C(O)/C=C/C(=O)O, the Potency [14] is reported as “inactive”, the Potency [7] is reported as “inactive” and the Potency [15] is reported as “inactive”. For the same molecule, the Potency [2] was “inactive”, the Potency [3] was “inactive” and the Potency [8] was “inactive”.
For CN(C)CCCCCCN(C)C, the Potency [14] was “inactive”, the Potency [7] was “inactive” and the Potency [15] was “inactive”. The Potency [2] was “inactive” and the Potency [3] was “inactive”.
With CCN(C(C)=O)c1cccc(-c2ccnc3c(C#N)cnn23)c1 the Potency [12] was “inactive”, the Potency [1] was “inactive” and the Potency [14] was “inactive”. The Potency [7] was “inactive”, the Potency [15] was “inactive” and the Potency [2] was “inactive”. For the same molecule, the Potency [3] was “inactive”, the Potency [8] was “inactive” and the Potency [18] was “inactive”. The Potency [17] was “inactive”, the Potency [5] was “inactive” and the Potency [6] was “inactive”.
For COc1cccc2c1C(=O)c1c(O)c3c(c(O)c1C2=O)C[C@@](O)(C(=O)CO)CC3OC1CC(N2CCOC(OC)C2)C(O)C(C)O1 (some centres undefined), the Potency [13] was “inactive”, the Potency [1] was “inactive” and the Potency [14] was “inactive”. For the same molecule, the Potency [7] was “inactive”, the Potency [4] was “inactive” and the Potency [9] was 16.9 µM (active). For the same molecule, the Potency [10] was “inactive”, the Potency [11] was “inactive” and the Potency [18] was “inactive”. The Potency [19] was 1.19 µM (active), the Potency [16] was “inactive” and the Potency [17] was “inactive”.
With CC(C)(C)c1cc([N+](=O)[O-])cc(C(C)(C)C)c1O the Potency [12] was “inactive”, the Potency [13] was “inactive” and the Potency [14] was “inactive”. The Potency [7] was “inactive”, the Potency [15] was “inactive” and the Potency [3] was “inactive”. The Potency [4] was “inactive”, the Potency [9] was “inactive” and the Potency [11] was “inactive”. The Potency [17] was “inactive”, the Potency [5] was “inactive” and the Potency [6] was “inactive”.
With CCC(OC(C)=O)C(CC(C)NC)(c1ccccc1)c1ccccc1 (centres undefined) the Potency [12] was “inactive”, the Potency [14] was “inactive” and the Potency [7] was “inactive”. For the same molecule, the Potency [15] was “inactive”, the Potency [2] was “inactive” and the Potency [3] was “inactive”. The Potency [8] was “inactive”, the Potency [4] was “inactive” and the Potency [10] was “inactive”. For the same molecule, the Potency [11] was “inactive”, the Potency [19] was “inactive” and the Potency [16] was “inactive”. The Potency [17] was “inactive”, the Potency [5] was “inactive” and the Potency [6] was “inactive”.
